PubChem BioAssay (EPA / NIEHS)
Values joined by “and” are separate entries in the source; they are usually repeats but may differ in a detail not shown here. Identical values can stand only once. Active and inactive are the calls of the source. Rule for the calls: active = hit-call score of the fitted dose curve at least 0.9, where 1 is the maximum; inconclusive = response in the unintended direction; inactive = score below 0.9.

assay: IUF_NPC2-5_cytotoxicity_120hr: Cytotoxicity Assessment at 120 hours in the Leibniz Research Institute for Environmental Medicine (IUF) Neural Progenitor Cell Migration and Differentiation Assay (NPC2-5) (AID 2284307);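 for AC50: LDH released into supernatant as membrane damage marker via resorufin fluorescence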
Method: IUF_NPC2-5 is a cell-based, multiplexed assay that uses hNPC, a human primary neural progenitor cells, with measurements taken at 72 or 120 hours after chemical dosing in a 96-well plate. Human neural progenitor cells (hNPC) are generated from human fetal brain cortex at gestational week (GW) 16-19. In the neural progenitor cell migration and differentiation assay (NPC2-5), hNPCs grown as spheres are plated on an extracellular matrix and migrate and differentiate out of the sphere core. The processes radial glia migration, neuronal and oligodendrocyte migration as well as neuronal differentiation, neuronal morphology and oligodendrocyte differentiation are studied using automated phase contrast imaging and automated fluorescence imaging in combination with high content image analysis. In parallel, the cell viability is assessed using an alamar blue viability assay and the cytotoxicity using a lactate dehydrogenase dependent membrane integrity assay.IUF_NPC2-5_cytotoxicity_120hr is one of 12 assay components measured from the IUF_NPC2-5 assay. It is designed to measure cytotoxicity at 120hr due to loss of membrane integrity. LDH measurements are performed from medium supernatants of each well and are based on the reduction of resazurin to resorufin measured as fluorescence signal (relative fluorescence unit) in a multiplate reader. Data from the IUF_NPC2-5_cytotoxicity_120hr component was analyzed at the endpoint IUF_NPC2-5_cytotoxicity_120hr in the positive analysis fitting direction relative to the dynamic range and baseline of activity. Using a type of viability reporter, gain-of-signal activity can be used to understand cytotoxicity effects.
Culture protocol: After the cell expansion period the cells are cultured for up to four weeks in which they are passaged every week as described in 3.6. Between one to three days after passaging spheres at a size of 0.3 mm are picked for the test method. For the assessment of neural progenitor cell migration and differentiation, the spheres are plated on poly-D-lysine/laminin coated 96-well flat bottom plates in differentiation medium (N2) to initiate migration and differentiation. Thereby one 0.3 mm big sphere is plated in the middle of a well. The differentiation medium consists of DMEM and Ham's F12 at a ratio of 3 to 1 supplemented with 1% N2 and 1% penicillin and streptomycin. Within 5 days NPCs radially migrate out of the sphere core and differentiate into radial glia cells (nestin positive), neurons (TUBB3 positive), oligodendrocytes (O4 positive) and astrocytes (GFAP positive). Cultivation during the test method is performed at 37C and 5% CO2 at a ph of 7.2-7.6.Exposure: 0.3 mm big hNPC are plated in the already prepared test conditions. Exposure starts at day 0 of differentiation and is continued over five days of differentiation until the experiment is terminated. Cells are fed with fresh medium at day 3 of differentiation. Therefore, half of the test condition solution (e.g. solvent control or compound dilution) is replaced by freshly prepared test condition solution.Test Method: Migration distance and cytotoxicity is determined after 72 hours based on brightfield images of each well. The assay is terminated by the assessment of cell viability and cytotoxicity as well as cell fixation after 120 h. Immunocytochemistry is performed for Hoechst positive nuclei, TUBB3 positive neurons and O4 positive oligodendrocytes. On the ICC images, migration after 120 hours, neuronal and oligodendrocyte number, neuronal morphology and neuron/oligodendrocyte specific migration is assessed. immunocytochemical staining (ICC) generates an image for each sphere. The plates are scanned using an automated high content imaging device and all nuclei and their positions are determined automatically based on their intensity and size. Images are imported to the Omnisphero software to run the image analysis that measures the following endpoints. […]

SMILES	outcome	AC50
CCOP(=O)(NC(C)C)Oc1ccc(SC)c(C)c1 (centres undefined)	inactive	
C[N+]1(C)CCCCC1		0.0969 µM (active)
COP(=O)(NC(C)=O)SC (centres undefined)	inactive	
CCOP(=S)(OCC)SCCSCC	inactive	
C=C(C)[C@H]1Cc2c(ccc3c2O[C@@H]2COc4cc(OC)c(OC)cc4[C@@H]2C3=O)O1	inactive	
CC(C)N(C(=O)SCC(Cl)=C(Cl)Cl)C(C)C	inactive	
CCOP(=S)(OCC)OC(Cl)C(Cl)(Cl)Cl (centres undefined)	inactive	
CCOC(=O)CC(SP(=O)(OC)OC)C(=O)OCC (centres undefined)	inactive	
CCOP(=S)(OCC)Oc1cc(C)nc(C(C)C)n1	inactive	
CN(C)[C@@H]1C(=O)C(C(N)=O)=C(O)[C@@]2(O)C(=O)C3=C(O)c4c(O)cccc4[C@@](C)(O)[C@H]3[C@H](O)[C@@H]12		25.8 µM (active)
CCCCSP(=O)(SCCCC)SCCCC	inactive	
CN1COCN(Cc2cnc(Cl)s2)C1=N[N+](=O)[O-]	inactive	
COP(=O)(OC)C(O)C(Cl)(Cl)Cl (centres undefined)	inactive	
CCCSP(=O)(OCC)SCCC	inactive	
CC[C@H](C)[C@H]1O[C@]2(C=C[C@@H]1C)C[C@@H]1C[C@@H](C/C=C(\C)[C@@H](O[C@H]3C[C@H](OC)[C@@H](O[C@H]4C[C@H](OC)[C@@H](NC)[C@H](C)O4)[C@H](C)O3)[C@@H](C)/C=C/C=C3\CO[C@@H]4[C@H](O)C(C)=C[C@@H](C(=O)O1)[C@]34O)O2		1.05 µM (active) and 1.48 µM (active)
CC(=NC#N)N(C)Cc1ccc(Cl)nc1	inactive	
O=[N+]([O-])c1cc(C(F)(F)F)c(Cl)c([N+](=O)[O-])c1Nc1ncc(C(F)(F)F)cc1Cl		1.08 µM (active)
COP(=O)(OC)OC(Br)C(Cl)(Cl)Br (centres undefined)		70.1 µM (active)
CCOP(=S)(Oc1cnc(C(C)(C)C)nc1)OC(C)C (centres undefined)	inactive	
S=C1NCCN1	inactive	
CON=C(C(=O)OC)c1ccccc1CON=C(C)c1cccc(C(F)(F)F)c1	inactive	
CCOP(=O)(OCC)Oc1cc(C)nc(C(C)C)n1	inactive	
CC1=NNC(=O)N(/N=C/c2cccnc2)C1	inactive	
CSC1=N[C@@](C)(c2ccccc2)C(=O)N1Nc1ccccc1	inactive	
